Laboratory results as given in PubChem BioAssay (NCI).
The panel holds about 83,000 compounds, 20% with a hit somewhere; the sample as a whole holds those more often.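 Results are percent growth after 48 hours of single-concentration exposure. 100 means growth as in untreated cells, lower positive values show inhibition; negative values down to -100 show cell death.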 Calls of active or inactive are those of the source. How the source made its calls: active means growth percent below 10; inactive means the rest.

Experiments:
Assay in all cases: NCI-60 one-dose screen, 48 h (100 = growth as untreated, 0 = no growth, -100 = all killed)
Conditions in all cases: 10 µM unless noted
[1] = test system: SR leukemia
[2] = test system: RPMI-8226 leukemia
[3] = test system: OVCAR-8 ovarian
[4] = test system: OVCAR-5 ovarian
[5] = test system: OVCAR-4 ovarian
[6] = test system: SK-OV-3 ovarian
[7] = test system: IGROV1 ovarian
[8] = test system: OVCAR-3 ovarian
[9] = test system: HS 578T breast
[10] = test system: NCI/ADR-RES ovarian

Measured: growth

Oc1ccc(Cl)cc1/C=N\NC(=S)N/N=C/c1cc(Cl)ccc1O
inactive: [1] 20.2% | [2] 29.8% | [3] 17.6% | [4] 69.7% | [5] 29.6% | [6] 58.6% | [7] 22.2% | [8] 12.7% | [9] 57.9% | [10] 14.7%

COc1ccc2cc1Oc1ccc(cc1)C[C@H]1c3c(cc4c(c3Oc3cc5c(cc3OC)CCN(C)[C@@H]5C2)OCO4)CCN1C
active: [1] -17.3% | [9] -6.41%
inactive: [2] 48% | [3] 43.9% | [4] 90.2% | [5] 64.8% | [6] 110% | [7] 44.3% | [8] 49.5% | [10] 76.2%

Clc1cccc(Nc2ncnc3ccc(-c4cnc5[nH]ccc5c4)cc23)c1
inactive: [1] 60% | [2] 60% | [3] 68.2% | [4] 78.7% | [5] 85% | [6] 71.1% | [7] 25.1% | [8] 64.6% | [9] 81.4% | [10] 77%

CCc1ccc(CCCC(=O)O)cc1
inactive: [1] 96.2% | [2] 103% | [3] 107% | [4] 98.3% | [5] 104% | [6] 100% | [7] 105% | [8] 108% | [9] 101% | [10] 99.1%

Cc1ccc(C(=O)c2ccc(CC(=O)N/N=C/c3ccccc3O)n2C)cc1
inactive: [1] 56.2% | [2] 81.4% | [3] 79% | [4] 92% | [5] 60.2% | [6] 90.4% | [7] 80.9% | [8] 80.3% | [9] 104% | [10] 69.4%

Cn1cc(C(=O)c2nc(-c3c[nH]c4ccccc34)no2)c2cc(F)ccc21
active: [8] 0.717%
inactive: [1] 11.2% | [2] 37.5% | [3] 49.3% | [4] 68.3% | [5] 69.8% | [6] 43.3% | [7] 32.5% | [9] 44.8% | [10] 36.5%

CCC(C(=O)[C@@H](C)[C@@H](O)[C@H](C)[C@@H]1O[C@@H]([C@@H](CC)C(=O)ONC(=O)c2ccccc2)CC[C@@H]1C)[C@H]1O[C@]2(C=CC(=O)[C@]3(CC[C@@](C)([C@H]4CC[C@](O)(CC)[C@H](C)O4)O3)O2)[C@H](C)C[C@@H]1C (stereo not given in full)
inactive: [3] 12.2% | [5] 35.6% | [6] 95.2% | [10] 12.1%
active: [1] -22.5% | [2] 7.88% | [4] -4.48% | [7] -76.2% | [8] -71.1% | [9] -2.36%

CCN(CC)CCCCCNc1cc(OC(=O)c2ccc(Cl)cc2)cc2cccnc12
inactive: [1] 75.3% | [2] 97.7% | [3] 88.3% | [4] 118% | [5] 39.9% | [6] 119% | [7] 161% | [8] 78.7% | [9] 117% | [10] 95.1%

COc1ccc2c(c1OC)CO[C@@H]2[C@H]1c2c(cc3c(c2OC)OCO3)CCN1S(=O)(=O)c1cn(C)cn1
inactive: [1] 23.7% | [2] 16.5% | [3] 20.4% | [4] 35.1% | [5] 51.5% | [6] 22.2% | [7] 24.7% | [9] 15.5%
active: [8] -35.3% | [10] 3.64%

O=c1c2cnn(-c3ccccc3)c2n2c(CN3CCOCC3)nnc2n1-c1ccccc1
inactive: [1] 104% | [2] 102% | [3] 100% | [4] 114% | [5] 104% | [6] 88.2% | [7] 109% | [8] 105% | [9] 107% | [10] 98.8%

COC(=O)CC[C@@H]1O[C@@H](c2cccc(C(F)(F)F)c2)[C@@H](O)[C@H]1O
inactive: [1] 97.1% | [2] 109% | [3] 110% | [4] 97.1% | [5] 105% | [6] 97.8% | [7] 112% | [8] 99.4% | [9] 93.8% | [10] 108%

CCCCCOC(=O)c1c(C)[nH]c(/C=C2\N=C(c3ccc[nH]3)C=C2OC)c1C
active: [1] -30% | [2] -43.6% | [3] 7.42% | [4] -47.1% | [5] -7.23% | [6] 8.75% | [7] -14.1% | [8] -52.4% | [9] -23.5% | [10] 5.69%

CC(=O)c1c(C)nc(SCC(=O)Nc2cccc(O)c2)n1-c1ccc(Cl)cc1
inactive: [1] 103% | [2] 97% | [3] 99.8% | [4] 104% | [5] 89.1% | [6] 104% | [7] 99% | [8] 103% | [9] 82.1% | [10] 98.9%

CS(=O)(=O)Nc1cc(-c2ccc3ncnc(Nc4ccc5c(cnn5Cc5ccc(F)cc5)c4)c3c2)cnc1Cl
active: [2] 9.43% | [7] -15.7% | [8] 9.71% | [9] -9.56%
inactive: [1] 34% | [3] 67.9% | [4] 44.7% | [5] 71% | [6] 47.5% | [10] 90%
